Screening data: PubChem BioAssay, National Center for Advancing Translational Sciences (NCATS)
Sfp PPTase inh – Sfp phosphopantetheinyl transferase inhibition; Q9F4F7; Biochemical Sfp PPTase activity, qHTS; Potency, µM, for the others: largest response in the series, negative = inhibition, usual class: inhibitors; 310,000 tested, 3.5% active; AID 1490;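 note: the enzyme is Sfp with the accession as filed and its product quenches rhodamine fluorescence; 0% = enzyme reaction without inhibitor and -100% = no enzyme wells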
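Reaction rates are the 30-min fluorescence difference (ex 525, em 598 nm) in wells containing 15 nM Sfp, 5 uM rhodamine-CoA and 12.5 uM BHQ-2-YbbR at pH 7.6 with 10 mM MgCl2.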
HP1b binding inh – HP1-beta chromodomain-methylated histone interaction inhibition; 390,000 tested, 0.56% active; Potency, µM (series often up to 114 µM), without a hit: at the highest dose activity change, negative = inhibition, usual class: inhibitors; P83916; AlphaScreen HP1-beta / biotin-H3K9me3 peptide binding; note: nearly all actives have a fitted effect of over 70% in size
Target sequence (P83916 whole entry, looked up): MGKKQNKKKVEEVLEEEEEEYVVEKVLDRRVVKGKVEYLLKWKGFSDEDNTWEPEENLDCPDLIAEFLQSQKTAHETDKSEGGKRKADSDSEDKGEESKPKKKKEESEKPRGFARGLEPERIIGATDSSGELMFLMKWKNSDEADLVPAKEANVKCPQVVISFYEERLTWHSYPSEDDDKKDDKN
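Compound inhibition of the preformed complex between 50 nM HP1-beta and 50 nM biotinylated H3K9me3 peptide was read by AlphaScreen. Buffer was PBS pH 7.4 with 0.01% Tween-20. Incubations ran 30 min at room temperature, with 10 ug/mL donor/acceptor beads.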
JMJD2A Tudor – blocks the human JMJD2A Tudor domain; O75164; 390,000 tested, 4.4% active; Potency, µM (doses to about 114 µM), for the others: at the top dose activity change, negative = inhibition, most hits filed as inhibitors; AlphaScreen JMJD2A-Tudor / H3K4me3 peptide binding; note: % is set by controls: 0 for no effect and ±100 for the full control effect; nearly all actives have a fitted effect of over 50% in size
BAZ2B inh – blocks human BAZ2B; Q9UIF8; AlphaScreen BAZ2B-H3K14Ac peptide displacement; Potency, µM (top dose mostly 114 µM), inactives show top-dose activity change, negative = inhibition, actives largely listed as inhibitors; 360,000 tested, 4.4% active; AID 504333; note: % is set by controls: 0 for no effect and ±100 for the full control effect; nearly all actives have a fitted effect of over 60% in size
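AlphaScreen luminescence quantifies BAZ2B engagement of H3K14Ac peptide; the protein and biotinylated peptide are both at 50 nM final, buffer PBS pH 7.4 with 0.01% Tween-20, all steps at room temperature.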
TDP1 block – TDP1 (human) enzyme inhibition | 350,000 tested, 0.28% active | recombinant TDP1, AlphaScreen DNA substrate cleavage | Q9NUW8 | Potency, µM (titrated, usually from 130 µM), without a hit: at the top dose activity change, negative = inhibition, actives largely listed as inhibitors; note: % is set by controls: 0 for no effect and ±100 for the full control effect; nearly all actives have a fitted effect of over 40% in size
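Enzyme-compound mixtures sat 15 min at room temperature, followed by a 5 min reaction with 15 nM final substrate and 10 min with AlphaScreen beads. Recombinant human Tdp1 was used at 1 nM final.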
G9a block – blocks human histone lysine methyltransferase G9a; Q96KQ7; G9a H3K9 monomethylation, AlphaScreen, 2 h; Potency, µM (top dose mostly 102 µM), for inactives: at the top dose activity, negative = inhibition, usual class: inhibitors; 350,000 tested, 8.8% active; AID 504332; note: % is set by controls: 0 for no effect and ±100 for the full control effect; nearly all actives have a fitted effect of over 75% in size
Target sequence (Q96KQ7 913-1193 limits assumed): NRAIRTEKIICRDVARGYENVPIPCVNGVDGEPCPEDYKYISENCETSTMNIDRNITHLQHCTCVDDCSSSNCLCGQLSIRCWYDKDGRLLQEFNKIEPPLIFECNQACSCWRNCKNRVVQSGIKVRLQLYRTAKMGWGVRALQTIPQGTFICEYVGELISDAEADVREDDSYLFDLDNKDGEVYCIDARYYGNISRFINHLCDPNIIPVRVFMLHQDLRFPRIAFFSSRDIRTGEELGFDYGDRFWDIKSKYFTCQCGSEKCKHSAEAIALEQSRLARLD
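AlphaScreen detection with an anti-monomethyl H3K9 antibody quantified product after a 2 h room-temperature reaction containing 500 nM biotinylated H3K9 peptide, 20 µM SAM and 20 nM enzyme, which had been preincubated 15 min with compound.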
* = called active by the depositor; ? = inconclusive; / = no result given; [ ] = dose if it differs, or a comment. Most compounds without a hit are left out; they make up all but 12% or so of the library. Calls come from the whole dose curve; as a rule, active = well fitted curve in the direction sought with a large enough effect; inconclusive = small, poorly fitted or top-dose-only effect, or another doubt; inactive = no such curve, though single readings can be large; an effect the other way counts as inactive or inconclusive. Potency is the fitted concentration of half-maximal effect.

SMILES | Sfp PPTase inh | HP1b binding inh | JMJD2A Tudor | BAZ2B inh | TDP1 block | G9a block
CSc1ccc(/C=N/N2CCN(Cc3ccc(C)cc3C)CC2)cc1 | -3.9% | -22.4% | 56.2µM* | 44.7µM* | 0.0% | ?
CCCCCCCC1=Cc2ccccc2C(C(C(=O)OC)C(=O)OC)N1C(=O)OC (centres undefined) | -10.4% | / | / | / | 10.7%[12.3 µM] | /
CCS(=O)(=O)C1=NN2C(=N)/C(=C\c3ccc(OS(=O)(=O)c4ccccc4)cc3)C(=O)N=C2S1 | ? | 4.5% | ? | 50.1µM* | 2.0% | 39.8µM*
NNC(=O)C(=O)NCCCN1CCOCC1 | 4.9% | 15.2% | ? | -29.3% | 0.5% | 56.2µM*
COc1ccc2nc(NC(=S)NC(=O)c3ccco3)sc2c1 | ? | 14.1% | 0.0% | -21.8% | 2.6% | 12.1%[59 µM]
Cc1ccccc1Cn1nnc2c(=O)[nH]c(C3CCN(C(=O)c4ccccc4)CC3)nc21 | / | 24.7% | -1.0% | -2.5% | 3.7% | 10.8%[59 µM]
O=C(CCCCCn1c(=O)[nH]c2ccccc2c1=O)N1CCN(c2cccc(C(F)(F)F)c2)CC1 | / | 23.0% | -30.7% | -18.3% | 3.4% | -17.5%[59 µM]
C=CCN1CCS(=O)(=O)N(Cc2ccccc2)[C@@H](C(C)C)C1=O | / | 37.8% | -6.5% | / | -0.4%[56.1 µM] | /
CCN(CC)c1ncnc2sc3c(c12)CCC3 | -3.6% | 33.5% | 9.8% | -7.3% | 0.0% | 39.8µM*
CC(=O)N1CCN(c2ccc(S(=O)(=O)N3CCCCC3)cc2[N+](=O)[O-])CC1 | / | 14.6% | -9.6% | / | 2.0% | /
Cc1cc(C)cc(SCc2noc(C(=O)NCCC(C)C)c2C(=O)NCCC(C)C)c1 | / | 92.2% | 29.7% | / | / | /
O=C(CSc1nc2c(oc3ccccc32)c(=O)n1-c1ccccc1)Nc1ccc(F)c(Cl)c1 | / | 40.1% | 1.1% | 1.4% | -1.0% | -4.3%[59 µM]
CN(C)CCN1C(=O)C(O)=C(C(=O)c2cc3ccccc3o2)C1c1ccc(N(C)C)cc1 (centres undefined) | -27.3% | 20.1% | ? | ? | 0.0% | 50.1µM*
O=C(O)/C=C/C(=O)Nc1ccccc1C(=O)Nc1ccccc1 | 79.4µM* | 63.8% | -16.0% | -34.6% | 2.3% | ?
Cc1c(C(=O)O/N=C(\N)c2ccccn2)cccc1[N+](=O)[O-] | 6.5% | 0.7% | 11.2µM* | -27.5% | / | 31.6µM*
Cc1ccnc(NC(=O)Cc2ccc(-c3ccccc3)cc2)c1 | 1.4% | 61.1% | 13.5% | -15.1% | 0.3% | 56.9%
COc1ccc(S(=O)(=O)Nc2ccc(N3CCOCC3)cc2)cc1[N+](=O)[O-] | -17.4% | 33.3% | -15.4% | -29.8% | 3.6% | 44.7µM*
CC(=O)Nc1ccc(NC(=O)c2nc(S(=O)(=O)Cc3ccccc3)ncc2Cl)cc1 | -25.9% | 46.6% | 0.4% | -29.8% | -0.5% | -11.6%[0.501 µM]
CCOc1cccc(=O)c2c(C)n(CC(=O)c3ccccc3)c(C)c12 | -24.1% | 79.4µM* | -27.1% | -27.7% | 9.0% | ?
COc1ccc(C2/C(=C(/O)c3ccc4c(c3)CC(C)O4)C(=O)C(=O)N2CCCN2CCOCC2)cc1 (centres undefined) | 3.5% | 12.9% | ? | -26.7% | 4.2% | 44.7µM*
Nn1c(-c2cccc(Br)c2)n[nH]c1=S | ? | -10.0% | 35.5µM* | ? | 10.5% | 2.24µM*
Cc1n[nH]c(=O)nc1NCc1ccccc1 | 3.9% | 16.5% | -15.3% | 27.2% | -4.2% | 29.4%
Cc1c(C)n(Cc2ccc(F)cc2)c2ccc(C(=O)NCCN3CCOCC3)cc12 | -11.3% | -14.4% | ? | 50.1µM* | 7.9% | 50.1µM*
C[C@H]1COC(=O)[C@H](Cc2ccccc2)NC(=O)[C@@H](C)COC(=O)[C@H](Cc2ccccc2)NC1=O | 7.3% | / | / | / | 2.6%[21 µM] | /
CCOC(=O)c1c(-c2ccc(Br)cc2)csc1NC(=O)c1ccc(F)cc1 | / | 16.6% | -8.8% | -1.9% | -4.0%[12.3 µM] | -20.1%[59 µM]
SMILES | Sfp PPTase inh | HP1b binding inh | JMJD2A Tudor | BAZ2B inh | TDP1 block | G9a block
Cc1nc(C)c(CCNC(=O)c2ccccc2)s1 | -6.8% | 22.3% | 1.4% | -6.9% | 2.6% | 9.8%[59 µM]
O=C(N/N=C/c1cc(Cl)cc([N+](=O)[O-])c1O)c1ccccc1NS(=O)(=O)c1cccs1 | 8.1% | ? | 56.2µM* | -36.5% | 9.9% | /
Cc1nnc(SCC2=C(C(=O)O)N3C(=O)C(NC(=O)Cn4nc(C(F)F)c(Cl)c4C)C3SC2)s1 (centres undefined) | -11.5% | -0.8% | ? | ? | ? | ?
COc1ccccc1CNC(=O)Cc1c[nH]c2ccccc12 | 17.4% | -6.5% | -21.6% | -12.2% | 5.4% | -5.3%
CCOC(=O)c1sc(NC(=O)CSc2nccn2C)nc1C | -1.7% | 1.6% | -16.1% | -28.8% | 2.8% | -13.3%
CCN(C(=O)COC(=O)c1cc2c(s1)CCCCC2)C1CCS(=O)(=O)C1 (centres undefined) | 9.7% | 41.7% | -5.8% | -14.3% | 4.0% | 1.6%
CC1CCCCN1CCNC(=O)c1ccc2c(=O)n(Cc3ccc(Cl)cc3)c(=S)[nH]c2c1 (centres undefined) | -23.7% | 14.9% | -34.5% | -31.4% | 5.7% | ?
COc1ccc(N=Cc2c(O)c3ccccc3n2C(C)=O)cc1 | 17.8µM* | 71.3% | 10.2% | -16.8% | / | 25.1µM*
CSc1nc(N)c2ncn([C@H]3O[C@H](COP(=O)(O)OP(=O)(O)O)[C@@H](O)[C@@H]3O)c2n1 | -3.8% | / | / | / | 12.4%[56.1 µM] | /
O=C(NNC(=O)c1ccccn1)c1ccc(OC(F)F)cc1 | / | 23.4% | -28.1% | / | -0.7% | /
COc1ccc(C)cc1NCc1ccc(OC)c(C)c1OC | -29.4% | ? | 20µM* | 22.4µM* | / | 8.91µM*
COCCN(C(=O)COC(=O)CCc1ccccc1OC)c1c(N)n(Cc2ccccc2)c(=O)[nH]c1=O | / | 29.0% | -30.4% | -0.9% | / | 12.6µM*
C[C@H]1CN(S(=O)C(C)(C)C)[C@@H](CCO)/C1=C\c1ccccc1 (some centres undefined) | / | 9.9% | -17.8% | / | / | /
CC(C)C(=O)Nc1cccc(COc2ccc(CN(Cc3ccccc3)C(=O)OC(C)(C)C)cc2)c1 | / | 25.1% | -16.7% | / | / | /
CC(=O)c1ccc(OCC(O)CN(C)CCOc2ccc(Br)cc2)cc1 (centres undefined) | 2.4% | 10.3% | 1.4% | 0.6% | 1.2% | 5.5%
CN/N=C(\Cc1nc2ccccc2[nH]1)c1ccc([N+](=O)[O-])cc1 | 22.4µM* | 1.6% | ? | ? | 7.7% | ?
COC(=O)c1cc(CN2CCN(c3ccccc3C)CC2)ccc1O | -10.7% | ? | 2µM* | 56.2µM* | -10.1% | 7.08µM*
CC1CCCN(c2ccc3nc4ccccc4c(=O)n3n2)C1 (centres undefined) | 11.1% | 33.0% | 79.4µM* | 5.8% | 5.3% | 50.1µM*
O=C1N/C(=C/c2cccn2-c2ccccc2)C(=O)N1Cc1ccccc1F | -3.1% | 13.9% | -15.9% | -4.1% | 0.0% | ?
Clc1ccc2c(c1)-c1c(cnc3cc(-c4ccccc4)nn13)CO2 | / | 47.5% | 3.0% | 7.8% | 7.1% | 37.2%[59 µM]
CN1CCN(CCOCCOc2c(Cl)cc(Cl)cc2Cl)CC1 | / | 1.9% | -26.7% | / | / | /
